Experimental findings from PubChem BioAssay AID1220 (Sanford-Burnham Center for Chemical Genomics, 2008) are described below.

Usually inhibition stands for the change of the read-out against control, counted positive when it falls.

Screen size: about 190,000 compounds; about 1,300 (0.68%) were called active. The sample as a whole holds a higher share of actives than the screen did. Values without a mark were called inactive. No stated cut-off is given here; in the data, active means inhibition above about 50%; inactive means the rest.

The target in this test is Mannose-6-phosphate isomerase (Homo sapiens) (UniProt P34949). Nature of the test: MPI inhibition at elevated mannose 6-phosphate – biochemical, fluorescence intensity, high mannose 6-phosphate, primary screen (AID 1220). Particulars: recombinant PMI enzyme, coupled fluorescence intensity; at 20 µM; active compounds read high.
Mannose-6-phosphate isomerase (Homo sapiens), sequence (P34949 whole entry, looked up): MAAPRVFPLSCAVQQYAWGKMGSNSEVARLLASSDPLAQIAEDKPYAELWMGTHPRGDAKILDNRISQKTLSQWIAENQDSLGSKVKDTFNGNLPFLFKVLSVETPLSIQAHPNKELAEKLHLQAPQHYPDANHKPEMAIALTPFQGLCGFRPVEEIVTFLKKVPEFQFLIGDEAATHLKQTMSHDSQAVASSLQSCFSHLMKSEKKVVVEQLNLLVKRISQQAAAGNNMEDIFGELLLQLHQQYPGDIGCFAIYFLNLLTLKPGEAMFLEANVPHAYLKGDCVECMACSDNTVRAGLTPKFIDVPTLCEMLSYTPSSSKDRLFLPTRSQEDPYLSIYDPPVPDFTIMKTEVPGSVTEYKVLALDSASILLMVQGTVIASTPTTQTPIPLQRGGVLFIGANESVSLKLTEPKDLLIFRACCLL
Take `CC(C)(C)NC(=O)Nc1ccc2nccnc2c1`: the inhibition is 35.1%. Regarding `COc1ccc(/C=N/c2c(-c3ccc(OC)cc3)nc3n2CCS3)cc1`, the inhibition is 57.2% (active).

Turning to `O=C(CCn1c(=O)sc2ccccc21)Nc1nccs1`, the inhibition was 4.8%. Turning to `O=[N+]([O-])c1ccc2c(c1)ncn2-c1ccccc1`, the inhibition is -7.7%. The result for `COC(=O)c1cc(C(=O)OC)cc(-n2c(C)cc(C(=O)COC(=O)CNS(=O)(=O)c3ccc(C)cc3)c2C)c1` reads 6.4%; that for `Cc1cc(-c2ccco2)n(-c2ccccc2)n1`, 50.5% (active); that for `COc1ccc(S(=O)(=O)c2ccc(OC)cc2)cc1`, 6.7%.

`CCOC(=O)C(C#N)C(Cc1ccccc1)c1ccco1` (centres undefined): the inhibition was 5.7%. Regarding `CC(/C=C/c1ccccc1)=N/NC(=O)CCC(=O)Nc1ccccc1C`, the inhibition is -55.7%. Regarding `Oc1ccc(CN2CCN(c3ccccc3)CC2)c2cccnc12`, the inhibition is 50.5% (active). As for `CC1CCN(c2ccccc2N)CC1`, the inhibition was 2%.

Regarding `CNCC(O)COc1cccc(OC)c1` (centres undefined), the inhibition is 9.8%. As to `CCOC(=O)/C=C/C(=O)OCC(=O)Nc1c(Cl)cccc1Cl`, the inhibition was -9.4%. With `CCN(CC)C(=O)Cn1cc(S(=O)(=O)CC(=O)Nc2ccc3c(c2)OCCO3)c2ccccc21` the figure was 1.2%. Take `CCOc1ccc(NC(=O)NC2CCOC(C)(C)C2)cc1` (centres undefined): the inhibition was 11.5%. Take `COC(=O)c1ccc(COC(=O)CNC(=O)c2ccco2)cc1`: the inhibition is 1.5%. `CCc1cc(=O)oc2cc(C)c3c(C)coc3c12`: the inhibition is 4.2%.

Take `Clc1cccc(-c2ccc(/C=N/n3cnnc3)o2)c1Cl`: the inhibition is 1.1%. Turning to `Cc1ccc2cccc(N)c2n1`, the inhibition is 56.5% (active).

As for `CSc1ccccc1NC(=O)c1onc(C)c1Cl`, the inhibition is -2.4%. With `CC1CCN(C2(O)C(=O)Nc3ccc(Br)cc32)CC1` (centres undefined), the inhibition was -1.3%. Take `CN(C)c1cccc(C(=O)NC2CCCCCC2)c1`: the inhibition was 5.6%. `CCCc1nc2c(=O)[nH]c3ccccc3c2o1`: the inhibition is -0.9%.

On to `Cc1c(C(=O)NCC2CCCO2)oc2ccc(S(=O)(=O)N3CCCCC3)cc12` (centres undefined), for which the inhibition is -6.8%. Regarding `CN1C(=S)N(c2ccccc2)C(=O)/C1=C/c1ccco1`, the inhibition is -16.2%. Regarding `N#CC1=C(N)OC2=C(C(=O)CC(c3ccccc3)C2)C1c1ccoc1` (centres undefined), the inhibition is -1.4%.

With `COc1ccc(NC(=O)c2ccco2)cc1NC(=O)c1ccco1`, the inhibition was 4.5%. For the compound `Cc1ccc(C=Nc2ccc(N(C)C)cc2)o1`, the inhibition was 51.8% (active). `O=C(CN1CCOc2ccccc21)N1CCCC1`: the inhibition was 3.6%.

As for `O=C(c1cncc(Br)c1)N1CCN(c2ccc(N3CCOCC3)nn2)CC1`, the inhibition was 4.8%. In the case of `N#CC1=C2SCN(Cc3ccccc3)CN2C(=O)CC1c1ccccc1F` (centres undefined), the inhibition was 52.1% (active). Regarding `CC(=Nc1ccccc1)C1=C(O)CSC1=O`, the inhibition is -2.7%. As to `Cc1nc2ccc(NC(=S)N3CCOCC3)cc2nc1C`, the inhibition is 45.1%. With `COc1cc(NC(=O)Cn2cnc3ccccc3c2=O)c(OC)cc1Cl` the figure was 14.9%. Regarding `Cc1cnc(C(=O)OCC(=O)N2CCN(C(=O)c3ccco3)CC2)cn1`, the inhibition is 6.1%. Regarding `CC1=CC(=O)C(C(C)C)=C/C1=N/OC(=O)c1cccc([N+](=O)[O-])c1`, the inhibition is -0.5%. Take `Cc1ccc2[nH]c(=O)c(-c3nc4ccccn4c3NCc3ccco3)cc2c1`: the inhibition is -4.9%. As to `COC(=O)c1cccc(NC(=O)c2cccs2)c1C`, the inhibition was 10.7%. As to `c1ccc2c(c1)ccc1ncccc12`, the inhibition was -5.5%.

Consider `CCCc1cc(C(=O)Cc2ccc(C(=O)OCC)o2)c(O)cc1O`, for which the inhibition is -51.6%. As for `CC(NC(=O)Cc1ccccc1)c1nc2ccccc2[nH]1` (centres undefined), the inhibition was -7.3%. For the compound `Cc1cccc(C(C)C)c1NC(=O)C1CN(S(=O)(=O)c2ccccc2)CCN1S(=O)(=O)c1ccccc1` (centres undefined), the inhibition was 1.2%.

As for `COc1ccc(O)c(C(c2c(C)[nH][nH]c2=O)c2c(C)[nH][nH]c2=O)c1`, the inhibition is 56.6% (active). As to `COc1ccc2c(c1)CCC1C2=NN(/C(C)=C/C(C)=O)C1c1cccc(F)c1` (centres undefined), the inhibition is 44.4%. Regarding `CCOc1ccc2[nH]c(=O)c(CN(CCO)C(=O)c3ccccc3F)cc2c1`, the inhibition is -1%. With `CC(C)CNC(=O)CSc1nc2scc(-c3ccccc3)c2c(=O)[nH]1` the figure was -14.2%; with `CCOCCCn1c(=N)c(C(=O)NCc2ccc3c(c2)OCO3)cc2c(=O)n3ccccc3nc21`, -7.7%.

In the case of `NC(=O)c1c(NC(=S)Nc2ccc(F)cc2)sc2c1CCCC2`, the inhibition was 2.3%. With `Cc1cc(C)n(C(=O)CSc2nnc(SCC(=O)n3nc(C)cc3C)s2)n1` the figure was -11.7%; with `Cc1ccc(-n2cc(CN3CCNC(=O)CC3)c(-c3cccc(C)c3)n2)cc1`, 12.5%. The result for `COc1cc(CNCCO)cc(Br)c1OCc1ccccc1` reads 1.8%; that for `COc1cccc(N=Cc2ccc(O)cc2O)c1`, 52.5% (active); that for `O=C(Nc1ccc2oc(Cc3ccc(Cl)cc3)nc2c1)c1cccnc1`, 7.7%. The result for `COc1cccc(=O)c2c(C)n(C)c(C)c12` reads -5%; that for `CC(C)c1ccc(C(=O)CSc2n[nH]c(-c3ccncc3)n2)cc1`, 4.3%.

As to `O=C(NCc1ccccc1)Nc1cccn(Cc2c(F)cccc2Cl)c1=O`, the inhibition is 53.7% (active). With `O=C(CCC(=O)N/N=C/c1cc(Cl)cc(Cl)c1O)NCc1ccccc1` the figure was 17.9%. Turning to `Cc1ccc(-c2ccc(/C=N/N3C(=O)C4C5C=CC(C6CC56)C4C3=O)o2)c([N+](=O)[O-])c1` (centres undefined), the inhibition is 50.8% (active).

With `O=c1cc(CCl)nc2sc3ccccc3n12`, the inhibition was -13.1%. With `CCSc1nnc(NC(=O)CSc2nc(CC)nc3c2c(=O)n(C)c(=O)n3C)s1` the figure was 6.7%. For `COc1cc(NC(=S)Nc2cccc(C)n2)cc(OC)c1OC`, the inhibition was -3.5%.

Turning to `Cc1[nH]c(=S)[nH]c(=O)c1CCCO`, the inhibition is 5.3%. With `COc1ccc(NCc2cc3ccccc3[nH]c2=O)cc1` the figure was 59.2% (active).

Regarding `COC(=O)c1cc(OC)c(OC)cc1NC(=S)Nc1cccc(C(C)=O)c1`, the inhibition is -8%. Regarding `Cc1ccc2c(Cl)cc(Cl)c(OCC(=O)N3CCCC3)c2n1`, the inhibition was 54.6% (active). In the case of `CCCN1C(=O)C(O)(C/C(C)=N/O)c2ccccc21` (centres undefined), the inhibition was 3.5%. As to `O=C(NC(c1ccccc1)c1ccccc1)C1(c2cccs2)CCOCC1`, the inhibition is -1.3%.

As to `O=C(NCCCN1CCCC1=O)C1CCCO1` (centres undefined), the inhibition was 5.1%. On to `Cc1noc(C)c1S(=O)(=O)N1CCC(C(=O)NCCCN2CC(C)CC(C)C2)CC1` (centres undefined), for which the inhibition was 54.6% (active). Consider `S=c1[nH]ncc2ccccc12`, for which the inhibition is -67.9%. Consider `COc1ccc(/C=N/NS(=O)(=O)c2ccc(C)cc2)cc1OC(=O)c1ccc(C)cc1`, for which the inhibition was -3.5%.

Take `COc1ccc(NC(=O)Nc2cc(NC(=O)Nc3ccc(OC)cc3)c(C)nc2C)cc1`: the inhibition was -8.6%.

With `O=C(Nc1cccc2ccccc12)N1CCN(c2ncccn2)CC1`, the inhibition is 68.9% (active). The result for `COc1ccc(OC)c(-n2c(=S)[nH]c3c(sc(=S)n3-c3ccccc3)c2=O)c1` reads 9.2%; that for `CC(C)(C)NCC(O)COc1ccccc1C(C)(C)C` (centres undefined), 2.5%. As to `Cc1nn(-c2ccccc2)c(Cl)c1C1C(C#N)=C(N)Oc2c1c(C)nn2-c1ccccc1` (centres undefined), the inhibition was 9%.

Turning to `COC(=O)COc1ccc(/C=C2/NC(=O)N(CC(=O)OC)C2=O)cc1`, the inhibition was 1.1%.

Turning to `Nc1c(C(=O)NCc2ccccc2)c2nc3ccccc3nc2n1CCCN1CCOCC1`, the inhibition was 49%. With `CCc1ccc(NC(=O)c2c(C(=O)Nc3ccccc3)sc3nc(C)cc(=O)n23)cc1` the figure was -2.4%; with `CCn1cc(S(=O)(=O)CC(=O)Nc2ccc3c(c2)OCCO3)c2ccccc21`, 53.3% (active). With `Cc1ccc(CN(c2ccc(C(=O)N3CCCC3)cc2)S(C)(=O)=O)cc1` the figure was -1.2%; with `CCOc1cc(NC(=S)NCC2CCCO2)c(OCC)cc1NC(=O)c1ccc(C)cc1` (centres undefined), 58.2% (active); with `Cc1cc(C)c2ccc(N)nc2c1O`, 26%. Take `Cc1noc(C)c1S(=O)(=O)N1CCCC(C(=O)Nc2ccc(Cl)cn2)C1` (centres undefined): the inhibition was -3%. In the case of `CC(=O)NC(c1ccc(C)cc1)c1cc([N+](=O)[O-])c2cccnc2c1O` (centres undefined), the inhibition is 64.9% (active). `O=C(/C=C\c1ccco1)Oc1cccc2cccnc12`: the inhibition is 34.3%. Turning to `Cc1ccc2ncccc2c1[N+](=O)[O-]`, the inhibition is 9.7%.

Consider `O=C(C/C=N/OCc1c(Cl)cccc1Cl)c1cnc(-c2ccccc2)s1`, for which the inhibition is 14.6%. For `Cc1c(Cl)c([N+](=O)[O-])nn1CC(=O)Nc1ccc2c(c1)OCO2`, the inhibition was -4.5%.

On to `O=C(CN1CC(=O)Oc2ccccc21)OCC(=O)c1ccccc1`, for which the inhibition was 11.2%. For the compound `COc1ccc(-c2cnc(N)nc2-c2ccc(OC)cc2O)cc1`, the inhibition is 11.9%. The result for `CCC(=C(c1ccc(OC)cc1)c1ccc(OC)cc1)c1cn(CC(O)CN2CCN(C)CC2)c2ccccc12` (centres undefined) reads -5.7%; that for `CCOc1cc(NC(=S)NCCCN2CCOCC2)c(OCC)cc1NC(=O)c1ccccc1`, 24.1%. For `COc1ccc(OC/C(O)=C(\C#N)c2nc3ccccc3[nH]2)cc1`, the inhibition is 1.2%.
